The sample as a whole holds a higher share of hits than the screen did.
Shiga toxin inh: inhibitors of Shiga toxin in Vero cells; Vero cells, Shiga toxin protein synthesis inhibition reporter; inhibition, % at 38.7 µM; 9.2% of 290,000 active; AID 2315; in the data active means inhibition mostly above about 28%, no sharp cut-off; inactive means mostly below about 43%; further: 0% is about no effect
AmpC inh no detg: inhibitors of E. coli AmpC beta-lactamase without detergent. AID 485341. AmpC nitrocefin hydrolysis, absorbance 480 nm, 0.0001% Triton. 0.52% of 330,000 active. Potency, µM (top dose mostly 57.1 µM), for inactives: at the highest dose activity change, negative = inhibition, hits mostly inhibitors;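 further: potency means the concentration at half of the fitted maximal effect; plate controls were no compound for no effect and no enzyme for full effect; nearly all actives have a fitted effect of over 20% in size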
Target sequence (P00811 whole entry, looked up): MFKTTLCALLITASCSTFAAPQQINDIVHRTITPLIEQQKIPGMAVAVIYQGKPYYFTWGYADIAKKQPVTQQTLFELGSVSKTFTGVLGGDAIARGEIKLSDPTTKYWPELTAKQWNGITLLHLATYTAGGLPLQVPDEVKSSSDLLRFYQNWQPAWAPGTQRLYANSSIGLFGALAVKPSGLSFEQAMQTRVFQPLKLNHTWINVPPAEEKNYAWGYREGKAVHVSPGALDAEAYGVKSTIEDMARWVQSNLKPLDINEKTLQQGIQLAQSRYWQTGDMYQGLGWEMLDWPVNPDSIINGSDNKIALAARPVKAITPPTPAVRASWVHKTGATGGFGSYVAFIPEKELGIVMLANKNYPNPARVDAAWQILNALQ
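20 mM phosphate pH 7.0 + 0.01% (detergent screen) or 0.0001% Triton X-100; 5.3 nM AmpC reagent; cpd preinc 15 min RT; nitrocefin (800 uM stock) to start; A480 q20 s × 4 min; Activity was normalised to no-enzyme and no-compound control wells.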
CHX counter: affects cycloheximide protein synthesis inhibition readout, counter-screen; max response, %; cell reporter, cycloheximide protein synthesis inhibition counterscreen; 12% of 300,000 active; in the data active means max response mostly above about 13%, no sharp cut-off; inactive means mostly below about 14%; further: read at 38.3 µM for the half of the compounds with a filed dose; 0% is about no effect
AMA1-RON2 inh: inhibitors of Plasmodium falciparum AMA1-RON2 interaction | 0.2% of 360,000 active | Potency, µM (highest dose often 58.2 µM), for the others: at the top dose activity change, negative = inhibition, usual class: inhibitors | AlphaScreen AMA1-biotinylated RON2 peptide binding | AID 720542;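 further: potency means the concentration at half of the fitted maximal effect; 0% = vehicle wells and -100% = peptide control; nearly all actives have a fitted effect of over 45% in size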
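AMA1 (3D7) with his tag at 25 nM final met compounds first, then biotinylated RON2 peptide at 25 nM; detection used donor plus acceptor beads, 10 µg/mL apiece, read by AlphaScreen after 30 min at room temperature.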
AmpC detergent: inhibitors of E. coli AmpC beta-lactamase with detergent. P00811. AID 485294. AmpC hydrolysis of nitrocefin, absorbance 480 nm, 0.01% Triton. Potency, µM (titrated, usually from 114 µM), inactives show at the top dose activity change, negative = inhibition, hits mostly inhibitors. 0.041% of 370,000 active;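 further: potency means the concentration at half of the fitted maximal effect; 0% = no-compound wells and -100% = no-enzyme wells; nearly all actives have a fitted effect of over 25% in size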
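AmpC (5.3 nM in the dispensed reagent) in 20 mM phosphate pH 7.0 with 0.01% (detergent screen) or 0.0001% Triton X-100 was preincubated with compounds for 15 min at room temperature. Nitrocefin was then added from an 800 uM solution, and hydrolysis was followed at 480 nm.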
SARS PLpro yeast: SARS-CoV PLP inhibition in yeast; Potency, µM (titrated, usually from 32.9 µM), without a hit: at the top dose activity, positive = growth rescue, most hits filed as activators; 0.19% of 330,000 active; S. cerevisiae expressing SARS-CoV PLpro, growth rescue; calls by dose curve; further: potency means the concentration at half of the fitted maximal effect; 0% is about no effect; nearly all actives have a fitted effect of over 55% in size
Starred values were filed as active, the others as inactive; ? = inconclusive; nt = not tested or not shown; + = active, no number; [ ] = dose if it differs, or a comment. Unless noted, the call rests on the fitted dose curve; in most records, active means well fitted curve in the direction sought with a large enough effect; inconclusive means small, poorly fitted or top-dose-only effect, or another doubt; inactive means no such curve, though single readings can be large; an effect the other way counts as inactive or inconclusive.

SMILES | Shiga toxin inh | AmpC inh no detg | CHX counter | AMA1-RON2 inh | AmpC detergent | SARS PLpro yeast
Cc1cc(Cl)ccc1NC(=O)CCN1C(=O)C2CCCCC2C1=O (centres undefined) | nt | -20% | nt | 0% | -3% | 8%[6.58 µM]
O=C(COc1ccccc1)Nc1ccc(S(=O)(=O)N2CCCCCC2)cc1 | 2 | -49% | 1 | -19% | 5% | -1%
Cc1ccc(Nc2nc(CSc3n[nH]c(N)n3)cs2)cc1 | 66* | -38% | 31* | 43% | 7% | -1%
O=C(N/N=C/c1cn(-c2ccccc2)nc1-c1cccs1)c1ccccc1F | 83* | -21% | 20* | 31% | -5% | -25%
OC(CN1CCN(c2ccccc2F)CC1)c1ccc(F)cc1 (centres undefined) | 12 | 0% | 9.9* | 8% | -4% | 0%
O=C(CCc1ccc(O)c(O)c1)N/N=C/c1ccc2c(c1)OCO2 | 25 | -30% | 33* | -25% | 4% | 1%
COc1ccc(N(/N=C2\Sc3ccccc3C2=O)C(C)=O)cc1 | + | -8% | 60* | 0% | 0% | -7%
CC(C)CC(CSc1ccc(Br)cc1)N1CCN(C)CCC1=O (centres undefined) | 90* | nt | 40 | nt | nt | nt
O=C(Nc1ccccc1)c1cc2ccc3ccccc3c2s1 | 92* | -30% | 47* | 16% | 3% | -4%
Cc1ccc(C)c(NC(=O)CCCCCN2C(=O)[C@@H]3Cc4ccccc4CN3C2=O)c1 | 2 | 7% | -2 | -2% | -2% | 7%
COc1ccc(NC(=O)c2ccc(Cc3ccc(C)cc3)o2)cc1 | 29 | -18% | 24* | -9% | -14% | -68%
COc1ccc(C(=O)N=c2sc3cc(Cl)ccc3n2C)cc1 | nt | nt | nt | nt | -6% | nt
CCN1CCN(c2nc3ccccc3nc2C(C#N)S(=O)(=O)c2ccc(C)c(C)c2)CC1 (centres undefined) | -7 | 4% | -1 | 8% | -5% | 0%
O=C(Nc1ccc(Cl)c([N+](=O)[O-])c1)c1ccc2c(c1)OCCO2 | 62* | -34% | 33* | -10% | 2% | -7%
COc1ccccc1N1CCN(C(=O)CNC(=O)c2cn(-c3ccccc3OC)c(=O)c3ccccc23)CC1 | 26 | 148% | 14* | 0% | -4% | -1%
Cc1cccc(C2=N[C@@H](CC(C)C)CO2)c1 | + | nt | 33* | nt | nt | nt
CC(C)N(Cc1nccn1C)C(=O)c1ccc2oc(CCCc3ccccc3)nc2c1 | -8 | 215% | 4 | -4% | 7% | 7%
Cc1cc(N)n2nc(C)c(-c3ccccc3)c2n1 | 21 | -20% | 13* | 2% | -8% | -45%
Cc1cc(-c2nc(-c3ccncc3)no2)ccc1[N+](=O)[O-] | 88* | -11% | 33* | -6% | -12% | -3%
CCCn1nc(C(=O)Nc2ccc(S(=O)(=O)Nc3nccs3)cc2)c2ccccc2c1=O | -20 | -53% | -1 | -7% | -5% | 3%
Cc1ccc(-c2noc(-c3cc4ccccc4oc3=O)n2)cc1 | 42 | -12% | 25* | 5% | 1% | 2%
NC(=O)c1ccc(-n2nnnc2SCC(=O)Nc2ccccc2)cc1 | nt | -27% | 4 | 0% | 5% | 3%
CN(CC1CCCCO1)C(=O)c1cc(COc2ccc(F)cc2Cl)on1 (centres undefined) | -11 | -11% | -2 | -2% | ? | 0%
Cc1ccc2c(c1)sc1nc(=O)n(-c3cccc(Cl)c3)c(=O)n12 | 29 | -19% | 19* | 12% | 8% | -3%
O=C(Nc1ncc(Cc2cccc(C(F)(F)F)c2)s1)C1CCCO1 (centres undefined) | 35* | 27% | 34* | 4% | 4% | -6%
SMILES | Shiga toxin inh | AmpC inh no detg | CHX counter | AMA1-RON2 inh | AmpC detergent | SARS PLpro yeast
O=C(NCC1CCCO1)c1ccccc1OCc1ccc(F)cc1 (centres undefined) | nt | -6% | nt | 6% | -13% | -6%
C/C(=N/Nc1ccc(C)cc1)C1(C)N(O)C(C)(C)C(c2ccco2)=[N+]1[O-] (centres undefined) | 36 | -24% | 17* | 5% | -2% | 3%
CC(C)Cc1nnc(NC(=O)CSc2ncn[nH]2)s1 | -2 | -8% | -2 | -8% | 0% | 11%
CCC(C)c1ccc(NC(=S)NCc2cccs2)cc1 (centres undefined) | 76* | -39% | 23* | 47% | 5% | -7%
O=C(Nc1ccc2oc(-c3ccccc3Cl)nc2c1)c1cncc(Br)c1 | 71* | -16% | 66* | 11% | 2% | -8%
CC(C)(C)c1ccc(/C=N/Nc2ccc(C(=O)O)cc2)cc1 | 24 | -34% | 9 | -1%[11.6 µM] | -7% | 0%
CCC1CCC2(CC1)NC(CO)(CO)CO2 (centres undefined) | -12 | -4% | -8 | -3% | -9% | 1%
C/C(=N/NS(=O)(=O)c1ccc(F)cc1)c1ccc(NC(=O)c2ccc(C)o2)cc1 | 43 | -60% | 35* | 0% | -6% | -10%
COC(=O)c1cc2c(ccn2-c2ccc(F)cc2)n1Cc1ccc(OC(C)=O)cc1 | 122* | 1% | 59* | ? | 4% | 22%
N#CCC(CNc1ncc(C(F)(F)F)cc1Cl)OC(=O)c1cccc(C(F)(F)F)c1 (centres undefined) | 18 | -2% | 3 | 0% | 6% | -15%
NC(=O)c1sc2nc(-c3ccco3)ccc2c1N | 110* | -36% | 37* | -14% | 4% | -9%
Cc1cc(SCC#N)n2nc(C)c(-c3ccccc3)c2n1 | 4 | 67% | 23 | -15% | -8% | 2%
C/C(=N\NC(=O)CSc1nc2ccccc2[nH]1)c1ccncc1 | -11 | -25% | -2 | 8% | 9% | -1%
O=C(Nc1ccc(F)cc1)N1CCc2ccccc2C1 | 91* | -23% | 51* | -8% | 3% | -3%
COC(=O)c1ccc(NC(=O)CN2C(=O)CSC2=O)cc1 | 17 | -27% | 15* | -15% | -10% | 6%
Cc1cc(N2CCN(C)CC2)nc2ccc(NC(=O)c3ccccc3F)cc12 | 72* | 22% | 37* | -6% | ? | 0%
CC(C)[C@H](NC(=O)[C@@H]1Cc2ccccc2CN1)C(=O)Nc1ccc2c(c1)OCO2 | 37 | -7% | 23* | 24% | 1% | -4%
CC1(C)Cc2c(ccc3ccccc23)C(=O)N1 | 16 | 103% | 11* | -9% | 1% | -7%
CCOC(=O)c1c(C)[nH]c(CCC(=O)NCc2ccc(CC)cc2)c1C | nt | nt | nt | nt | 18% | nt
S=C(NCCc1cccc(Cl)c1)NCc1ccccc1 | 33 | -47% | 25* | nt | 2% | -3%
O=c1oc(-c2ccco2)nc2ccccc12 | -10 | -12% | 10 | 9% | 1% | -1%
Cc1ccccc1S(=O)(=O)N(C)C[C@@H]1OCc2cnnn2CCCC(=O)N([C@@H](C)CO)C[C@@H]1C | nt | nt | nt | 3% | nt | nt
O=C(O)CC/C(=N\Nc1ccccc1[N+](=O)[O-])c1cccs1 | 58* | -25% | 47* | -9% | -2% | 2%
O=C(COc1ccccc1[N+](=O)[O-])Nc1ccc(NC(=O)c2cc3ccccc3o2)cc1 | 16 | 4% | 8 | 1% | 6% | 0%

Source: PubChem (National Center for Advancing Translational Sciences (NCATS))
